Screens: PubChem, National Center for Advancing Translational Sciences (NCATS)
SNCA expr inhib: inhibitors of alpha-synuclein (SNCA) gene expression; AID 1671194; 0.17% of 140,000 active; HEK-293 SNCA-luciferase knock-in, luminescence, 24 h; Potency, µM (highest dose often 57.2 µM), inactives show at the top dose activity change, negative = inhibition, actives largely listed as inhibitors;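 note: potency is the fitted concentration of half-maximal effect; plate controls were DMSO cells for no effect and cell-free wells for full effect; nearly all actives have a fitted effect of over 45% in size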
KDM5B inhibitor: inhibitors of human KDM5B histone demethylase. Potency, µM (series often up to 57.7 µM), hits mostly inhibitors. Q9UGL1. KDM5B demethylase, FDH-coupled NADH fluorescence (FDH is formaldehyde dehydrogenase). 2.6% of 220,000 active; note: potency is the fitted concentration of half-maximal effect; 0% is about no effect; nearly all actives have a fitted effect of over 70% in size
Target sequence (Q9UGL1 whole entry, looked up): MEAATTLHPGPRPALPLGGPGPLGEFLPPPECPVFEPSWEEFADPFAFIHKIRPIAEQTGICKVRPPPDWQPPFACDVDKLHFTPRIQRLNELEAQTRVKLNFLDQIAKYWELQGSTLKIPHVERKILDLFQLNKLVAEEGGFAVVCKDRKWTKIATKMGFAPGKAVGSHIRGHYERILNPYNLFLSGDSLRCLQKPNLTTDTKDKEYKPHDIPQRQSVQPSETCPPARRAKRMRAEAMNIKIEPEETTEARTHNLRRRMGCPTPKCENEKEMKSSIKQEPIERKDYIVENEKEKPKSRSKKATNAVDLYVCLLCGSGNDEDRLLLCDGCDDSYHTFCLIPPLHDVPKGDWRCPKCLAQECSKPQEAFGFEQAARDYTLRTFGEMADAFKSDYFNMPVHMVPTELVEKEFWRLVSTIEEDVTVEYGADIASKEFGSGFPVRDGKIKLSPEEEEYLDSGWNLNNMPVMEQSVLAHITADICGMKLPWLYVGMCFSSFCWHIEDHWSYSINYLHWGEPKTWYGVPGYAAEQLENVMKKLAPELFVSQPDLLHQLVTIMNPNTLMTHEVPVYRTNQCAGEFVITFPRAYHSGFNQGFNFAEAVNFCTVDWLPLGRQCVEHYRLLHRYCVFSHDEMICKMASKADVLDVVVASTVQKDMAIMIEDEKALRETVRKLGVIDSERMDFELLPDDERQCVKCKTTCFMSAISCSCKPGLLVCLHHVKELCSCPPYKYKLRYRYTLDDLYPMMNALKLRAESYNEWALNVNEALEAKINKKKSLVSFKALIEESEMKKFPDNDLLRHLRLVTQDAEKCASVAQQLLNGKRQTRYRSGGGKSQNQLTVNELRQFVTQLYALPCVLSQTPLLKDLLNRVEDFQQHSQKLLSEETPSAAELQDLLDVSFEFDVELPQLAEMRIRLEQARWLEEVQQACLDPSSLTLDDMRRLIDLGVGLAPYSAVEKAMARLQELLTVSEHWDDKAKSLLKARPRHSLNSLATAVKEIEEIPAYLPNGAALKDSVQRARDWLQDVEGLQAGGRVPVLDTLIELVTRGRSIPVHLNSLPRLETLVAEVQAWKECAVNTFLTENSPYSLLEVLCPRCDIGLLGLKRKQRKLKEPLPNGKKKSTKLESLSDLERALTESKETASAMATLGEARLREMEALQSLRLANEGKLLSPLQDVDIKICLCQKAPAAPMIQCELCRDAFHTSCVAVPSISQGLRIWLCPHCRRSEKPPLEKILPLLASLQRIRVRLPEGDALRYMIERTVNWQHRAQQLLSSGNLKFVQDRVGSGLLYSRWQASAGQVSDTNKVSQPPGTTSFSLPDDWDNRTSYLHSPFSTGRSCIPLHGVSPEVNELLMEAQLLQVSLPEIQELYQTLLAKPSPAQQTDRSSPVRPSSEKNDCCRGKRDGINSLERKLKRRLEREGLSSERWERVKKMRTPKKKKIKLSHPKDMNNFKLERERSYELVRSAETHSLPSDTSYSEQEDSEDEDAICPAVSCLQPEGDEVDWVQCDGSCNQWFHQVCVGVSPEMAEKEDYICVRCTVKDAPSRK
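qHTS format, multiple compound concentrations. Buffer 50 mM HEPES pH 7.5/0.01% Tween-20; 200 nM KDM5BΔAP final; 10 min compound preincubation; substrate-mix levels 12.5 µM peptide, 25 µM α-KG, 0.25 mM NAD⁺; 30 min RT; ΔRFU.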
HEK293 viab: cell viability loss counter-screen; 0.12% of 150,000 active; Potency, µM (titrated, usually from 57.1 µM), for inactives: at the highest dose activity change, negative = cytotoxicity, actives largely listed as cytotoxic; HEK-293-SNCA-luc viability, GF-AFC fluorescence, 24 h; AID 1671193;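 note: potency is the fitted concentration of half-maximal effect; 0% = DMSO-treated cells and -100% = medium-only wells without cells; nearly all actives have a fitted effect of over 30% in size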
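HEK-293-SNCA-luc cells (1500/well) plated 24 h, then exposed 24 h to a dilution series; GF-AFC added 30 min at 37C, fluorescence 405/540 nm; normalised to medium-only and DMSO wells, Hill fit.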
IP6K1 inh: blocks human inositol hexakisphosphate kinase 1; Q92551; activity change, % (series mostly up to about 58 µM); IP6K1 kinase, ADP-Glo luminescence, 2 h; hits give low values; AID 1645851; 0.81% of 140,000 active; in the data active = activity change below about -25%; note: % is set by controls: 0 for no effect and ±100 for the full control effect
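ADP-Glo luminescence measures ADP made by human IP6K1 during a 2 h RT reaction with ATP/IP6 (mix at 1.3 mM/130 uM); top library doses 57.5 and 19.1 uM final.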
* marks the source's active call; other numbers are inactive results; i = inactive; ? = inconclusive; / = no result given; [ ] = another dose, or the depositor's remark. Only some compounds are listed: those with a hit (about 2.9% of all), similar ones and a draw of the others. Unless noted, calls come from the whole dose curve; as a rule, active = well fitted curve in the direction sought with a large enough effect; inconclusive = small, poorly fitted or top-dose-only effect, or another doubt; inactive = no such curve, though single readings can be large; an effect the other way counts as inactive or inconclusive.

SMILES	SNCA expr inhib	KDM5B inhibitor	HEK293 viab	IP6K1 inh
COc1ccc(-n2cc(-c3ccnc(NCCC4CCCN4C)n3)cn2)cc1 (centres undefined)	41%	28µM*	-2%	8
CN1CCCN(C(=O)CCC[C@@H]2[C@H]3CCCN4CCC[C@@H](CN2Cc2cccnc2)[C@@H]34)CC1	15%	22µM*	-5%	-7
CCn1nc(CC(C)C)cc1C(=O)N1CCCC1c1nonc1C (centres undefined)	-13%	i	-10%	9
CCCc1noc(-c2cccn3c(CNC(=O)c4ccc(F)cc4)nnc23)n1	19%	14µM*	-13%	17
Cn1c(=O)c2c(ncn2CC(=O)N2CCC(Cc3nc(C4CCOCC4)no3)CC2)n(C)c1=O	3%	?	0%	5
COCCn1ccc2c(C3=CCOCC3)nc(-c3cccc(CO)c3)cc21	5%[87.6 µM]	40µM*	-1%[87.6 µM]	2
COc1ccc(-c2nc3cnccn3c2NCCC(=O)N2CCCCCC2)cc1	0%	28µM*	?	4
CCCNc1cc(N2CCC(CCC(=O)N3CCN(c4ccc(F)cc4)CC3)CC2)ncn1	?	i	-28%	3
Cc1ccc2c(C(=O)NCc3cccc(Cl)c3)cc(NC(=O)C(C)C)cc2n1	-3%	25µM*	7%	28
C#CCNC(=O)c1nc(-c2cccc(F)c2)c2cnccn12	-2%[87.6 µM]	35µM*	9%[87.6 µM]	0
C[S+](=O)([O-])NCc1nnc2n1C(C(=O)NCc1ccccc1)CC2 (centres undefined)	-3%[87.6 µM]	/	0%[12.5 µM]	11
CN(Cc1c(F)cccc1Cl)C(=O)c1cccc(NS(C)(=O)=O)c1	/	i	/	/
C[S+](=O)([O-])CCn1ncc2cc(OCc3cccc(-c4ccc(F)cc4)c3)ccc21	-6%[87.6 µM]	35µM*	-21%[87.6 µM]	-3
CCC(=O)N1CCCCCCNC(=O)[C@@H]2C[C@@H](C(=O)N3CCN(c4ccccn4)CC3)C[C@@H]21	-7%	28µM*	-2%	12
Cc1nc(CCC(=O)NCc2cc(Cl)cc3c(C)c(-c4ccccc4)[nH]c23)n[nH]1	20%	25µM*	-1%	-14
Cc1ccccc1-c1[nH]nc2ncc(-c3ccccc3C#N)nc12	10%[87.6 µM]	?	-12%[87.6 µM]	15
CCOC(=O)c1cnc2c(C)cc(C)cc2c1Nc1cccc(O)c1	/	i	/	/
Cc1cc(-c2cc3[nH]ccc3c(C(=O)NCc3c(C)cc(C)[nH]c3=O)n2)ccn1	45%[87.6 µM]	11µM*	-16%[87.6 µM]	0
CCN1c2ccccc2NC2=C(C(=O)CC(C)(C)C2)C1c1ccccc1 (centres undefined)	/	i	/	/
COc1ccc(-c2ccnc(N[C@H]3CO[C@H]4[C@@H]3OC[C@@H]4NS(=O)(=O)c3ccc(C)cc3)n2)cc1	-5%	i	-2%	-2
CC(Sc1nnc(N2CCCC2)n1-c1cccc(Cl)c1)c1nc2ccccc2c(=O)[nH]1 (centres undefined)	/	i	/	/
CN(C)C(=O)c1cnn2ncccc12	37%[87.6 µM]	32µM*	0%[87.6 µM]	11
Cc1ccc(-c2cc3c(=O)n(CCNC(=O)c4cccc(N(C)C)c4)ccn3n2)cc1C	99%	18µM*	-9%	-14
COCCCNc1ncccc1-c1cc(-c2ccccc2)nc2c(C)noc12	-11%[87.6 µM]	40µM*	15%[87.6 µM]	-13
COc1cccc(CNC(=O)N[C@@H]2CN(Cc3ccncc3)C[C@H]2CN(C)C)c1	-4%	?	0%	25
SMILES	SNCA expr inhib	KDM5B inhibitor	HEK293 viab	IP6K1 inh
CCc1ccccc1Nc1nn2c(=O)c3ccc(C(=O)NCCc4ccccc4)cc3nc2s1	?	?	-6%	-4
N#Cc1cccc(NC(=O)N2Cc3[nH]cnc3C[C@H]2c2nc(-c3cccc([N+](=O)[O-])c3)no2)c1	4%	i	-14%	2
Cc1ccnc(NC(=O)C2CC(=O)N(c3n[nH]c4cccc(F)c34)C2)c1 (centres undefined)	-15%	i	5%	3
Cc1ccnc(NCCNC(=O)C2CCC(=O)N(CC3CCCCC3)C2)c1 (centres undefined)	4%	28µM*	2%	-10
COCCn1cnc2ccc(-c3ccsc3)nc2c1=O	51%[87.6 µM]	35µM*	9%[87.6 µM]	3
CCOc1ccccc1CNC(=O)c1cc(NC(C)=O)cc2nc(C)ccc12	5%	14µM*	0%	14
COCc1ccc2c(c1)c(OC(C)(C)C(=O)NC(C)C)nn2Cc1cccc(OC)c1	-4%[87.6 µM]	35µM*	-1%[87.6 µM]	-8
Oc1ccccc1CN1CCC[C@H]1c1nc(-c2ccc(N3CCOCC3)nc2)no1	4%[87.6 µM]	35µM*	-8%[87.6 µM]	1
CCc1noc(-c2cccn3c(CNC(=O)c4cccnc4)nnc23)n1	9%	32µM*	-2%	12
O=C(NCc1ccc(F)cc1)c1nc(-c2ccccc2)c2cnccn12	?	79µM*	11%	-2
Cc1cc(NC(=O)COC(=O)c2csc(NCc3ccccc3)n2)ccc1N1CCCC1	/	i	/	/
O=c1[nH]nc(Sc2ncc([N+](=O)[O-])s2)n1-c1ccc2c(c1)OCCO2	?	/	24µM*	/
COc1ccccc1CNC(=O)c1ccc2noc(-c3ccccc3)c2c1	/	i	/	/
Cc1nc(-c2ccc(Cl)cc2)sc1CCNC(=O)C(=O)Nc1ccc(F)cc1F	15%	i	1%	1
CCc1cccc(NC(=O)c2sc3nc[nH]c(=O)c3c2C)c1	22%	i	1%	18
CCc1noc(-c2ccn3c(CNC(=O)c4nccc5ccccc45)nnc3c2)n1	-8%	?	-4%	6
COc1ccccc1-c1cc(C(=O)Nc2c(C)nn(Cc3ccc(Cl)cc3)c2C)no1	/	i	/	/
CCN(Cc1ccncc1)C(=O)c1cc(-c2cnc(C)nc2)nc2c(C)cccc12	1%	?	-17%	-3
C=C(C(=O)O)[C@@H]1CC[C@@]2(C)CC[C@H](O)[C@@]2(C(C)=O)C1	/	/	-10%	8
Cc1nn(CC(=O)NCCN2CCCCCC2)c(=O)c2nc(-c3ccccc3)sc12	23%	20µM*	-2%	24
CC(C)c1ccc(NC(=O)c2ccc(CSc3ccc(Cl)cc3)cc2)cc1	/	i	/	/
O=C(c1ccccc1C(F)(F)F)N1CCc2c(nc3cc[nH]n3c2=O)C1	-9%	25µM*	11%	13
OC[C@@H]1O[C@H](CNCc2cccc(Cl)c2)[C@H](N2CCN(c3ccccn3)CC2)[C@@H]1O	5%	25µM*	1%	8
Cc1cc(Cl)ccc1S(=O)(=O)NC1CCc2nn(C)c(=O)n2CC1 (centres undefined)	-8%	i	8%	9
O=C(NCc1cccs1)c1nc(-c2ccc(F)cc2)c2cnccn12	-5%[87.6 µM]	40µM*	18%[87.6 µM]	12
Cc1cc(=O)n(CC(=O)Nc2cccc(C(C)C)c2)c(N2CCc3ccccc3C2)n1	2%	22µM*	-8%	26
Cc1cccc(-n2nc(-c3c(C)nc4scc(CC(=O)NC5CC5)n4c3=O)cc2C)c1	-5%	25µM*	?	13
